A selection: hits, their analogues and other compounds. The true share with any hit is near 1.7%.
H9c2 TAG inh: inhibitors of triacylglycerol accumulation, primary screen, cell-based, uHTS, fluorescence, H9c2; hit rate 0.66% among 230,000; inhibition, % at 12.5 µM; H9c2 cells, Nile Red lipid (TAG) fluorescence; cells loaded with 200 µM oleic acid; AID 651582, 2012;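 active means pattern-corrected inhibition of lipid staining of at least 50% with the nuclear-stain viability signal not falling by more than 50%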;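 further: 0% = DMSO wells and 100% = triacsin C control wells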
CHT inh: inhibitors of human choline transporter CHT; CHT-expressing cells, membrane potential dye, choline response; active compounds read low; High affinity choline transporter 1 (Homo sapiens), Q9GZV3; hit rate 0.86% among 310,000; B-score at 10 µM;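 active means B-score over 3 SD under the library average, and starting fluorescence ratio not unusually high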;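 further: choline stimulus applied at its EC90 after an EC20 pre-addition; B-score computed on integrated fluorescence ratio after choline addition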
Target sequence (Q9GZV3 whole entry, looked up): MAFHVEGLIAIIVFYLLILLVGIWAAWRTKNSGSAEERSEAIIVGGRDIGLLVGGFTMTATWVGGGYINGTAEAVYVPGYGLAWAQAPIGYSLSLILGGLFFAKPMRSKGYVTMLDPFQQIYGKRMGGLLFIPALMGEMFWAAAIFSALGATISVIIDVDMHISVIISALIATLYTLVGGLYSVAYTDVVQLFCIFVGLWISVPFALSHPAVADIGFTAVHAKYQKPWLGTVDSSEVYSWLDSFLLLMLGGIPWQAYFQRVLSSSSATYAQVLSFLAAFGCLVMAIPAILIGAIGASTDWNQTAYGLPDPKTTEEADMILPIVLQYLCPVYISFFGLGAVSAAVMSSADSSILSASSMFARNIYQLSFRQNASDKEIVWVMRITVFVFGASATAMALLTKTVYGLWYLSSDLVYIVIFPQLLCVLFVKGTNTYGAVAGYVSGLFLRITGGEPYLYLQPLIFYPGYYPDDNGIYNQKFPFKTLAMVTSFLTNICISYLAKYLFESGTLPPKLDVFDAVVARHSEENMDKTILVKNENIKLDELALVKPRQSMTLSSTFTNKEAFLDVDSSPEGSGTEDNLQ
CHT allo act: CHT positive allosteric modulators, primary screen, cell-based, membrane potential dye, choline EC20 | CHT-expressing cells; active compounds read high; LV-AA mutant CHT in HEK293 cells | B-score at 10 µM | hit rate 0.49% among 310,000 | AID 488977, 2010;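 active means initial fluorescence not abnormally high and integrated response B-score, plate-corrected, over 3 SD above library mean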
MIN6 prolif-1: inducers of MIN6 beta-cell proliferation, primary screen, ATP luminescence, uHTS. MIN6 cells proliferation, ATPlite luminescence, 48 h; cells starved in 0.2% serum; 100% = growth in 10% serum. proliferation, % at 10 µM. hit rate 0.29% among 330,000. AID 2380, 2010;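 active means compounds whose signal lies at least 3.5 SD above the mean of all wells on their plate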;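 further: 0% = DMSO-treated cells in low-serum medium and 100% = 10% serum control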
MIN6 prolif-2: inducers of beta-cell proliferation in MIN6, confirmation, MIN6 cells, mouse; shares compounds with MIN6 prolif-1; 920 tested, under 10 active; ATPlite luminescence, 48 h; cells kept in 0.2% serum; scaled between 0.2% and 10% serum; proliferation increase, % at 50 µM;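 active means proliferation increase above 40% at any of the four tested concentrations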
CHT inh conf: CHT inhibitors, confirmation, cell-based, membrane potential dye, duplicate; shares compounds with CHT inh; CHT-expressing cells, choline membrane potential dye; LV-to-AA substituted CHT, HEK293 cells; CHT activity remaining % of control (active compounds read low), % at 10 µM; hit rate 70% among 2,400; AID 493221, 2011;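 active means choline transporter activity left, mean of duplicates at 10 µM, below buffer-only control mean minus 3 SD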;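 further: depolarization triggered by choline at its EC90 following an EC20 pre-addition; 0% = hemicholinium-3 full block and 100% = buffer-only control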
HEK293 MPD ctr: membrane potential effects in parental HEK293, counter-screen for CHT inhibitor project, cell-based, membrane potential dye; shares compounds with CHT inh; choline response; active = decrease or increase beyond buffer ±3SD; membrane potential ratio readout (active if shifted either direction beyond buffer ±3SD; no single direction) at 10 µM; hit rate 4% among 2,400; AID 493222, 2011;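 further: parental cells lack the transporter so any hit is non-specific; ratio is peak minus trough fluorescence over baseline after EC90 choline challenge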
* hit, by the source's call; i = inactive; . = not tested or not shown; ! = a repeat was not active.

SMILES	H9c2 TAG inh	CHT inh	CHT allo act	MIN6 prolif-1	others
O=C(NCC1=C(c2cccc3ccccc23)C[C@@H]2CC[C@H]1N2Cc1ccco1)c1ccc([N+](=O)[O-])cc1	15.0	.	.	.
CN(C)C(=O)On1c(-c2ccccc2)nc2ccc(Cl)cc21	-0.7	i	i	11.9*	MIN6 prolif-2=-6.3
CCOc1cc(C=C2C(=O)NC(=O)NC2=O)ccc1OS(=O)(=O)c1ccccc1	-11.5	-7.29*	i	-2.4	CHT inh conf=36.1%*;HEK293 MPD ctr=i
COCCCNC(=O)c1c(NC(=O)c2ccco2)n(Cc2ccccc2)c2nc3ccccc3nc12	-13.1	i	i	-2.7
CCCCCCn1c(=O)c(C(=O)Nc2ncccc2C)c(O)c2ccccc21	.	i	i	6.6*	MIN6 prolif-2=-6.2
CN1C(=O)C(=Cc2coc3ccccc3c2=O)C(=O)N(C)C1=O	0.3	i	i	-2.3
O=C(O)c1ccc(-[n+]2c(-c3ccccc3)cc(-c3ccccc3)cc2-c2ccccc2)cc1	3.9	i	i	-1.3
COc1ccc(CC(C)NC2CCCCCC2)cc1 (centres undefined)	.	i	i	6.1*	MIN6 prolif-2=-1.7
COC(=O)C1=C(c2cccc(C#N)c2)C[C@@H]2CC[C@H]1N2C(=O)NC1CCCCC1	5.4	.	.	0.1
CCCCCCn1c(O)c(C=NCCN2CCOCC2)c(=O)[nH]c1=O	.	i	i	-1.3
O=C1NC(=O)C(=Cc2coc3ccc(O)cc3c2=O)C(=O)N1	0.3	-6.31*	i	-1.6	CHT inh conf=60.5%*;HEK293 MPD ctr=i
c1cc2n(c1)-c1c(ccc3c1OCO3)CNC2c1ccc2c(c1)OCO2 (centres undefined)	-6.0	i	i	0.4
C=CCC1(CCCCC)C(=O)NC(=S)NC1=O	-3.2	.	.	.
C[C@]12CCC(=O)C[C@H]1CC[C@@H]1[C@@H]2CC[C@]2(C)[C@@H](O)CC[C@@H]12	.	-5.31*	i	-0.7
Cc1ccc2c(c1)C1CN(C)CCC1N2C(=O)CCCN1C(=O)c2cccc3cccc(c23)C1=O (centres undefined)	16.0	-5.93*	i	-3.2	CHT inh conf=50.4%*;HEK293 MPD ctr=i
C[C@]12CC[C@@H](O)CC1=CC(=O)C1C2CC[C@]2(C)C(=O)CCC12 (some centres undefined)	-8.2	.	.	-4.7
COc1cc(C=C2C(=O)NC(=O)NC2=O)ccc1OS(=O)(=O)c1ccccc1[N+](=O)[O-]	.	-5.28*	i	-1.1	CHT inh conf=55.5%*;HEK293 MPD ctr=i
CS(=O)(=O)c1ccc(C2=C(CNC(=O)c3nccs3)[C@H]3CC[C@@H](C2)N3Cc2ccccc2)cc1	13.9	.	.	.
C=C1C(C)C2C(Cc3ccccc3)NC(=O)C23C(OC(C)=O)C=CC(C)(O)CC(C)CC=CC3C1O (centres undefined)	98.1*	.	.	.
Cc1ccc2c(c1)[C@@H]1CN(C)CC[C@@H]1N2C(=O)Nc1cccc(C(F)(F)F)c1	.	-7.18*	i	-6.4	CHT inh conf=25.9%*;HEK293 MPD ctr=i
Cc1ccc(-c2cc(-c3ccccc3)cc(-c3ccccc3)[n+]2-c2ccc(C(=O)O)cc2)cc1	7.5	i	i	-3.0
COc1ccc(-c2nc3ccccc3n2OC(=O)N(C)C)cc1	1.0	i	i	-0.5
Cc1ccc(N)c(C(=O)c2ccc(Br)cc2)c1	.	-5.11*	i	1.0	CHT inh conf=i;HEK293 MPD ctr=i
CN1CCC(O)(c2cccs2)C(C(=O)c2cccs2)C1 (centres undefined)	.	i	i	-4.7
NC(=Nc1ccccc1)NN=Cc1c[nH]c2ccccc12	23.8	.	.	.
SMILES	H9c2 TAG inh	CHT inh	CHT allo act	MIN6 prolif-1	others
CC(=O)N(C)C1=Nc2ccc(Cl)cc2C(c2ccccc2)=[N+]([O-])C1	-0.5	.	.	.
COc1ccc(-c2nn(CCC#N)cc2C(=O)Nc2cccc([N+](=O)[O-])c2)cc1OC	3.5	i	i	-0.3
C=CCN1CC[C@]23c4c5ccc(O)c4OC2C(O)CC[C@@]3(O)[C@H]1C5 (some centres undefined)	.	.	.	-2.2
Cc1ccc2c(c1)C1CN(C)CCC1N2C(=O)Nc1cccc(C(F)(F)F)c1 (centres undefined)	7.1	-5.42*	i	-6.0	CHT inh conf=23.4%*;HEK293 MPD ctr=i
CNc1cc(Cl)c2nonc2c1[N+](=O)[O-]	78.7*	.	.	.
CC1CCCCN1Cc1c[nH]c2ccccc12 (centres undefined)	19.8	-5.68*	i	-3.9	CHT inh conf=i;HEK293 MPD ctr=i
Brc1ccc(-[n+]2c(-c3ccccc3)cc(-c3ccccc3)cc2-c2ccccc2)cc1	-21.7	i	12.3*	-9.0
CC1CCCCC1NC1CCN(C)CC1 (centres undefined)	7.4	i	i	6.0*	MIN6 prolif-2=-2.7
CC(C#N)CCC#N (centres undefined)	.	.	.	1.9
C[C@]1(O)CCC2C3CC[C@H]4C[C@@H](OC(=O)CNC(=O)CN)CC[C@]4(C)C3CC[C@@]21C (some centres undefined)	4.9	.	.	-3.3
COc1ccc(NC(=O)C2C3CCC(O3)C2C(=O)O)c(OC)c1 (centres undefined)	.	i	i	6.7*	MIN6 prolif-2=-3.3
CCOC(=O)c1c(N)n(CCCOC(=O)c2ccco2)c2nc3ccccc3nc12	53.0*	i	i	-3.8
C=C1C(=O)OC2CC(C)C3C=CC(=O)C3(C)C(O)C12 (centres undefined)	72.2	.	.	.
CCCCCn1c(NC(=O)c2ccco2)c(C(=O)OCC)c2nc3ccccc3nc21	.	-5.6*	i	-0.8	CHT inh conf=i;HEK293 MPD ctr=i
Cc1ccc2c(c1)C1CN(C)CCC1N2C(=O)c1cn(-c2ccccc2)nc1-c1ccccc1 (centres undefined)	17.3	i	i	-7.3
CC[C@H](C)/C=C(C)/C=C/C1=CC2=C(Cl)C(=O)[C@@](C)(OC(C)=O)C(=O)C2=CO1	.	i	i	-2.9
Nc1ccccc1-[n+]1c(-c2ccccc2)cc(-c2ccccc2)cc1-c1ccccc1	7.6	i	i	-5.8
COc1cccc(C2CC3C(=O)C=CC2N3Cc2ccccc2)c1 (centres undefined)	-2.0	-5.33*	i	-4.5	CHT inh conf=-58.9%*;HEK293 MPD ctr=-39.8*
CN(C)Cc1c[nH]c2cc([N+](=O)[O-])ccc12	-0.4	.	.	.
Cc1cc(/C=C2\C(=O)NC(=O)N(Cc3ccco3)C2=O)c(C)n1-c1ccc(C(=O)O)cc1	5.8	-6.32*	i	2.6	CHT inh conf=60.5%*;HEK293 MPD ctr=i
CC(C)N(CCC(C(N)=O)(c1ccccc1)c1ccccn1)C(C)C (centres undefined)	-0.8	i	i	13.2*!	MIN6 prolif-2=3.6
COc1cc(C(=S)N2CCOCC2)cc(OC)c1OC(=O)Cc1ccccc1	3.6	-5.07*	i	-2.7

Source: PubChem (several laboratories)
